Measurements: PubChem BioAssay AID504848 (National Center for Advancing Translational Sciences (NCATS), 2011)
In all, about 2,300 compounds went through this assay and about 1,400 (61%) were called active. Not shown: some 29% with an inconclusive outcome. Calls follow the shape of the dose curve; as a rule, active = well fitted inhibition curve with a large enough effect; inconclusive = small, poorly fitted or top-dose-only effect, or effect the other way; inactive = no such curve, though single readings can be large or run the other way. So high a share suggests a set chosen from earlier hits. Some of the results follow.

Test: Confirmation screen for delayed death inhibitors of the malarial parasite plastid, 96 hour incubation; also: nearly all actives have a fitted effect of over 60% in size
Details: P. falciparum luciferase growth in erythrocytes; series mostly up to 28.7 µM; activity change, negative = inhibition: at the top concentration
Method in brief: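 Two-generation (96 h, 37 C) exposure of P. falciparum carrying an integrated firefly luciferase reporter in erythrocytes, 0.1% parasitemia and 2% hematocrit final, Albumax-supplemented RPMI. Luminescence decrease measures growth inhibition.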
% is scaled to controls: 0 for no effect and ±100 for the full control effect; potency is read from the fitted curve at half-maximal effect.

Structure (SMILES) | Potency | activity change, negative = inhibition
COc1ccc(OC)c(C(=O)NC2CC(C)(C)Cc3c2cnn3-c2ccccc2)c1 (stereo unspecified) | 11.2 µM (active) | –
CS(=O)(=O)N1CCN(c2ccc(NC(=O)c3ccc([N+](=O)[O-])o3)cc2)CC1 | 7.08 µM (active) | –
Cc1ccc(C(=O)NC2CCCCC2)cc1S(=O)(=O)N1CCCC1 | 10 µM (active) | –
COc1ccc(C(=O)Nc2nnc(S(=O)(=O)N3CCOCC3)s2)cc1 | 15.8 µM (active) | –
CC(C)(C)C1C/C(=C/c2ccccn2)C(=O)/C(=C/c2ccccn2)C1 (stereo unspecified) | 0.158 µM (active) | –
O=C(CSc1c2c(nc3ccc(Cl)cc13)CCCC2)NCCCN1CCOCC1 | 10 µM (active) | –
CC(C)C(=O)NC(=S)Nc1ccc(S(=O)(=O)NC2CCCCC2)cc1 | – | -50.8% (inactive)
CCOc1ccc(NC(=O)CC2C(=O)N(c3ccccc3)C(=O)N2CCOC)cc1 (stereo unspecified) | – | -4.39% (inactive)
CC[C@H]1OC(=O)[C@H](C)[C@@H](O[C@H]2C[C@@](C)(OC)[C@@H](O)[C@H](C)O2)[C@H](C)[C@@H](O[C@@H]2O[C@H](C)C[C@H](N(C)C)[C@H]2O)[C@](C)(O)C[C@@H](C)CN(C)[C@H](C)[C@@H](O)[C@]1(C)O | 0.631 µM (active) | –
COc1cc([N+](=O)[O-])c(OC)cc1SCc1n[nH]c(=S)n1-c1ccc(F)cc1 | 15.8 µM (active) | –
Cc1cc(C)nc(SCc2nnc(SCC(=O)Nc3nc(-c4ccccc4)cs3)n2C)n1 | 14.1 µM (active) | –
CCn1cc(C(=O)O)c(=O)c2cc(F)c(N/N=C/c3ccccc3)cc21 | 10 µM (active) | –
Cc1ccc(C)c(/C=C/C(=O)c2ccccc(=O)c2O)c1 | 11.2 µM (active) | –
Cc1ccc(-n2nc3c(=O)n(CCCC(=O)NCc4ccco4)nc(C)c3c2C)cc1 | 2.24 µM (active) | –
CC(C)Cc1ccc(C(=O)Nc2ccc(Cc3ccncc3)cc2)o1 | 10 µM (active) | –
Cc1ccc(C(=O)NC2CCCC2)cc1S(=O)(=O)N1CCCCC1 | 8.91 µM (active) | –
O=C(C1CCC1)N1CCc2cc(S(=O)(=O)NCc3ccco3)ccc21 | – | -14.6% (inactive)
O=C(c1ccc(CS(=O)c2ccccc2Cl)o1)N1CCCCCC1 (stereo unspecified) | 5.62 µM (active) | –
COc1cc(C(=O)NCc2ccncc2)cc(Br)c1OCc1ccccc1 | 8.91 µM (active) | –
CCC(=O)Nc1cccc(C2=NOC3(C2)C[C@@H](C(N)=O)N(C(=O)c2cc([N+](=O)[O-])cc([N+](=O)[O-])c2C)C3)c1 (stereo partly specified) | 11.2 µM (active) | –
CCCCCCCNC(=O)C1(CC2CC(c3ccc(Cl)cc3)=NO2)CCN(C(=O)C2CCCC2)CC1 (stereo unspecified) | 10 µM (active) | –
O=C(c1ccco1)N1CCN(C2c3ccccc3-c3ccccc32)CC1 | 12.6 µM (active) | –
Cc1cc(C)cc(NC(=O)c2cc(S(=O)(=O)NCc3ccco3)ccc2F)c1 | – | -53.2% (inactive)
Brc1ccccc1-c1nnc(COc2ncnc3c2cnn3-c2ccccc2)o1 | – | -8.78% (inactive)
Cc1ccccc1C1c2[nH]c3ccccc3c2CCN1Cc1cccn1-c1ncccn1 (stereo unspecified) | 14.1 µM (active) | –
COC(=O)[C@H](Cc1ccccc1)N(C)S(=O)(=O)c1cccc(S(=O)(=O)N(C)[C@@H](Cc2ccccc2)C(=O)OC)c1 | 14.1 µM (active) | –

Structure (SMILES) | Potency | activity change, negative = inhibition
O=C(CCl)Nc1ccc(S(=O)(=O)Nc2nccs2)cc1 | 1.26 µM (active) | –
COc1ccccc1Nc1nnc(SCc2cc(=O)n3ccsc3n2)s1 | 4.47 µM (active) | –
CCC(=O)OC1C(N(C)C)CC(C)O[C@H]1O[C@H]1[C@H](C)[C@@H](O[C@H]2CC(OC)[C@@H](O)C(C)O2)[C@H](C)C(=O)O[C@@H](CC)[C@](C)(O)[C@@H](O)[C@H](C)C(=O)[C@@H](C)C[C@]1(C)O (stereo partly specified) | 10 µM (active) | –
CCCn1cc(S(=O)(=O)c2ccc(Cl)cc2)c(=O)c2cc(OC)ccc21 | 11.2 µM (active) | –
O=C(CN(c1ccc2c(c1)OCCO2)S(=O)(=O)c1ccccc1)NCc1ccc(Cl)cc1 | 12.6 µM (active) | –
O=C(COc1ccccc1)Nc1nnc(-c2ccc(F)cc2)o1 | – | 6.86% (inactive)
S=C(Nc1ccccc1Cl)N(Cc1ccccc1)Cc1cccnc1 | 11.2 µM (active) | –
COc1ccc(N(C)S(=O)(=O)c2cccc(C(=O)NCc3ccc(C)cc3)c2)cc1 | 14.1 µM (active) | –
O=C(/C=C/c1ccccc1)c1ccc(NC2=NCCCS2)cc1 | 14.1 µM (active) | –
Cc1cc(=O)n2nc(N3CCC(C(=O)NCc4ccc(Cl)cc4)CC3)sc2n1 | 10 µM (active) | –
O=C(NC1CCCCC1)C(c1ccncc1)N(Cc1ccccc1)C(=O)c1ccc(-c2ccccc2)[nH]1 (stereo unspecified) | 3.98 µM (active) | –
Cc1c(-c2ccccc2)nc2ccccc2c1C(=O)Nc1ccncc1 | 0.178 µM (active) | –
CCN(CC)C1=N/C(=C\c2ccc(OC)cc2)C(=O)N1c1ccccc1 | 12.6 µM (active) | –
c1ccc2c(c1)Nc1cc3ccccc3cc1S2 | 3.98 µM (active) | –
COc1cc(CN2CCN(CC#Cc3ccccc3)CC2CCO)cc(OC)c1 (stereo unspecified) | 14.1 µM (active) | –
COc1ccc(NC(=O)CSc2ccc(-c3ccco3)nn2)c(OC)c1 | 11.2 µM (active) | –
O=C(CCl)Nc1cccc(S(=O)(=O)NC2=NCCC2)c1 | 0.794 µM (active) | –
CCC(C(=O)NCCc1ccccc1OC)n1nc(C)c2c(C)n(-c3ccccc3)nc2c1=O (stereo unspecified) | 10 µM (active) | –
CCC(C(=O)O)C1OC(C(C)C(O)C(C)C(=O)C(CC)C2OC3(C=CC(O)C4(CCC(C)(C5CCC(O)(CC)C(C)O5)O4)O3)C(C)CC2C)C(C)CC1C (stereo unspecified) | 0.178 µM (active) | –
O=C(NCCCN1CCCC1)c1ccc2c(c1)N(Cc1ccccc1F)C(=O)c1ccccc1S2=O (stereo unspecified) | 11.2 µM (active) | –
COc1ccc(-n2c(C)cc(C(=O)Cn3c(NCCO)nc4ccccc43)c2C)cc1 | 10 µM (active) | –
Cc1cc(-c2ccc(C(C)C)c(S(=O)(=O)NCc3ccco3)c2)on1 | 14.1 µM (active) | –
COc1ccc(-c2nc(N3CCN(C)CC3)sc2-c2ccc(OC)cc2)cc1 | 12.6 µM (active) | –
CCCC(=O)N1CCN(c2ccc(NC(=O)c3ccc([N+](=O)[O-])o3)cc2Cl)CC1 | 8.91 µM (active) | –
O=C(CCl)Nc1cccc2ncccc12 | 3.55 µM (active) | –
